Pf Dd2 inh: inhibitors of Plasmodium falciparum Dd2 growth; P. falciparum Dd2 growth, SYBR Green, 72 h; hits give low values; activity change, % at 10 µM; 94,000 compounds, 2.3% hits; AID 1159554; in the data active = activity change below about -80%; inconclusive = no clear call, values can overlap the other calls
C diff HTS: inhibitors of Clostridium difficile growth | Clostridium difficile clinical isolate growth, OD600, 24 h; hits give low values | growth activity, negative = inhibition, % at 16 µg/mL (by protocol) | 86,000 compounds, 0.25% hits;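 active = mean growth activity at or below -80% and every replicate also at or below -80%; inconclusive = mean at or below -80% but some replicate above -80%; inactive = mean growth activity above -80%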
T cruzi growth-1: blocks T. cruzi growth in NIH3T3 culture | T. cruzi beta-gal in NIH3T3, GalScreen luminescence, 90 h | inhibition, % at 8.34 µM | 77,000 compounds, 5.9% hits | AID 624255;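 active = mean inhibition above about 93%, with at least 55% of replicates each passing it, limit read from the data, passing the limit was not always enough; inconclusive = only one of those two conditions holds; inactive = neither condition holds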
T cruzi growth-2: Trypanosoma cruzi proliferation inhibition; 5,600 compounds, 72% hits; T. cruzi beta-gal in NIH3T3, GalScreen luminescence, 90 h; shares compounds with T cruzi growth-1; inhibition, % at 8.35 µM;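 active = mean replicate inhibition above about 95% and at least 55% of replicates individually reaching it, limit read from the data; inconclusive = only one of the two criteria is met; inactive = neither criterion is met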
T cruzi growth-3: inhibitors of T. cruzi proliferation | shares compounds with T cruzi growth-1 | T. cruzi beta-gal in NIH3T3, GalScreen luminescence, 90 h | inhibition, % at 2.09 µM | 5,600 compounds, 21% hits | AID 651740;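 active = mean inhibition above about 95%, with at least 55% of replicates also reaching it, limit read from the data; inconclusive = meets just one of the two conditions; inactive = meets neither condition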
3T3 cytotox: NIH/3T3 (mouse) viability loss; shares compounds with T cruzi growth-1; NIH/3T3 viability, CellTiter-Glo ATP luminescence, 90 h; cytotoxicity (signal decrease), % at 8.35 µM; 5,600 compounds, 14% hits;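 active = mean signal decrease across replicates above about 35% based on untreated-well scatter, with enough replicates individually passing, limit read from the data; inconclusive = no rule stated though some were filed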
3T3 cytotox 2: kills mouse NIH/3T3 fibroblasts; shares compounds with T cruzi growth-1; inhibition, % at 24.9 µM; 5,600 compounds, 56% hits; AID 651744; NIH/3T3 viability, CellTiter-Glo ATP luminescence, 90 h;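 active = mean loss of cell viability signal at or above a set limit, and enough replicates individually reaching it; inconclusive = meets only the mean limit or only the replicate share; inactive = meets neither condition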
Numbers stand for hits; . = inactive; ? = inconclusive; / = not tested or not shown; ! = a repeat was not active. An excerpt weighted towards active compounds, which were near 6.7% of everything screened.

SMILES | Pf Dd2 inh | C diff HTS | T cruzi growth-1 | T cruzi growth-2 | T cruzi growth-3 | 3T3 cytotox | 3T3 cytotox 2
COC(=O)[C@@H]1[C@@H](CO)[C@@H]2Cn3c(ccc(C4=CCCCC4)c3=O)[C@H]1N2CC1CCCC1 | . | . | . | / | / | / | /
Cc1ccc(OC(=O)N(C)C[C@@H]2OCc3ccccc3-c3c(n(C)c4ccccc34)C(=O)N([C@@H](C)CO)C[C@@H]2C)cc1 | . | . | / | / | / | / | /
N#Cc1cccc(-c2ccc([C@H]3[C@H](CO)N4CCCCN(C(=O)Cc5ccccc5)C[C@@H]34)cc2)c1 | . | . | 102 | . | . | . | 42
O=C(Cc1cccnc1)N1CCCCN2[C@H](CO)[C@@H](c3ccc(C#CC4CCCC4)cc3)[C@H]2C1 | . | . | ? | . | . | . | 104
O=C(Cc1cccnc1)N1CCCCN2[C@H](CO)[C@H](c3ccc(C#CC4(O)CCCC4)cc3)[C@@H]2C1 | . | . | . | / | / | / | /
O=C(Cc1ccccn1)N1CC2(C1)[C@@H](c1ccccc1)[C@@H](CO)N2Cc1ccccn1 | . | . | / | / | / | / | /
N#Cc1cccc(-c2ccc([C@H]3[C@@H](CO)N4CCCCN(C(=O)Cc5cccnc5)C[C@H]34)cc2)c1 | . | . | . | / | / | / | /
COc1ccc(-c2ccc([C@H]3[C@@H](CO)N4CCCCN(C(=O)Cc5ccccc5)C[C@H]34)cc2)cc1 | . | . | . | / | / | / | /
O=C(Cc1ccccc1)N1CCCCN2[C@H](C1)[C@@H](c1ccc(-c3ccccc3)cc1)[C@@H]2CO | . | . | . | / | / | / | /
O=C(O)[C@@H]1[C@@H](CO)[C@@H]2Cn3c(ccc(C4=CCCCC4)c3=O)[C@H]1N2C(=O)Cc1ccccn1 | / | . | . | / | / | / | /
COc1ccc(-c2ccc([C@@H]3[C@@H](CO)N4CCCCN(C(=O)Cc5ccccc5)C[C@H]34)cc2)cc1 | . | . | ? | 97 | . | . | 105
C/C=C/c1ccc(C2[C@@H]3CN(Cc4ccccn4)C[C@H]2N3)cc1 (stereo not given in full) | . | . | / | / | / | / | /
O=C(Cc1cccnc1)N1CCCCN2[C@H](CO)[C@H](c3ccc(C#CC4CCCC4)cc3)[C@H]2C1 | . | . | 100 | 100 | . | . | 106
O=C(Cc1cccnc1)N1CCCCN2[C@H](C1)[C@@H](c1ccc(C#CC3CC3)cc1)[C@@H]2CO | . | . | . | / | / | / | /
O=C(Cc1ccccn1)N1CCCCN2[C@H](C1)[C@@H](c1ccc(Br)cc1)[C@@H]2CO | . | . | . | / | / | / | /
O=C(Cc1cccnc1)N1CCCCN2[C@@H](CO)[C@H](c3ccc(C#CC4CC4)cc3)[C@@H]2C1 | . | . | 108 | 100 | . | . | .
C/C=C/c1ccc(C2[C@@H]3CN(Cc4cccnc4)C[C@H]2N3)cc1 (stereo not given in full) | -84! | . | / | / | / | / | /
N#Cc1cccc(-c2ccc([C@@H]3[C@@H](CO)N4CCCCN(C(=O)Cc5ccncc5)C[C@H]34)cc2)c1 | . | . | 108 | . | . | . | 37
O=C(Cc1ccccc1)N1CCCCN2[C@@H](CO)[C@H](c3ccc(-c4ccccc4)cc3)[C@@H]2C1 | . | . | 100 | 103 | . | . | 102
O=C(Cc1cccnc1)N1CCCCN2[C@@H](CO)[C@@H](c3ccc(C#CC4(O)CCCC4)cc3)[C@@H]2C1 | . | . | . | / | / | / | /
C/C=C/c1ccc(C2[C@@H]3CN(Cc4cccc(F)c4)C[C@H]2N3)cc1 (stereo not given in full) | -88! | . | / | / | / | / | /
O=C(Cc1cccnc1)N1CCCCN2[C@H](CO)[C@@H](c3ccc(C#CC4CC4)cc3)[C@@H]2C1 | . | . | . | / | / | / | /
COC(=O)C[C@@H]1CC[C@H]2NC[C@H](O)COC[C@@H]2O1 | . | . | . | / | / | / | /
COC(=O)[C@H]1[C@H](CO)[C@H]2Cn3c(ccc(/C=C/c4ccccc4)c3=O)[C@@H]1N2CC1CCCC1 | . | . | . | / | / | / | /
O=C(Cc1ccccc1)N1CC2(C1)[C@H](c1ccccc1)[C@H](CO)N2Cc1cccc(F)c1 | . | . | / | / | / | / | /
SMILES | Pf Dd2 inh | C diff HTS | T cruzi growth-1 | T cruzi growth-2 | T cruzi growth-3 | 3T3 cytotox | 3T3 cytotox 2
COC(=O)[C@@H]1[C@@H](CO)[C@@H]2Cn3c(ccc(C4=CCCCC4)c3=O)[C@H]1N2C(=O)Cc1ccccn1 | . | . | . | / | / | / | /
O=C(Cc1ccccn1)N1CCCCN2[C@@H](CO)[C@H](c3ccc(-c4ccc(F)cc4)cc3)[C@@H]2C1 | . | . | 101 | ? | . | . | 34
Cc1cccc(S(=O)(=O)N2[C@@H]3c4ccc(-c5ccncc5)c(=O)n4C[C@H]2[C@H](CO)[C@H]3C(=O)O)c1 | . | . | . | / | / | / | /
COC(=O)[C@@H]1[C@@H](CO)[C@@H]2Cn3c(ccc(-c4cccc(OC)c4)c3=O)[C@H]1N2C(=O)c1ccccc1F | . | . | . | / | / | / | /
N#Cc1cccc(-c2ccc([C@@H]3[C@@H](CO)N4CCCCN(C(=O)Cc5cccnc5)C[C@H]34)cc2)c1 | . | . | . | / | / | / | /
N#Cc1ccc(-c2ccc([C@@H]3[C@@H](CO)N4CCCCN(C(=O)Cc5ccccc5)C[C@H]34)cc2)cc1 | . | . | . | / | / | / | /
O=C(Cc1cccnc1)N1CCCCN2[C@@H](CO)[C@H](c3ccc(C#CC4(O)CCCC4)cc3)[C@@H]2C1 | . | . | . | / | / | / | /
CC(C)CC#Cc1ccc([C@H]2[C@@H](CO)N3CCCCN(C(=O)Cc4ccccn4)C[C@H]23)cc1 | . | . | . | / | / | / | /
N#Cc1cccc(-c2ccc([C@@H]3[C@H](CO)N4CCCCN(C(=O)Cc5cccnc5)C[C@@H]34)cc2)c1 | . | . | . | / | / | / | /
O=C(Cc1cccnc1)N1CCCCN2[C@H](C1)[C@H](c1ccc(C#CC3CCCC3)cc1)[C@@H]2CO | . | . | 104 | . | . | . | 97
CC(=O)N1[C@@H]2c3ccc(-c4cccc(C(=O)N(C)C)c4)c(=O)n3C[C@H]1[C@H](CO)[C@H]2C(=O)O | . | . | / | / | / | / | /
Cc1ccc(OC(=O)N(C)C[C@H]2OCc3ccccc3-c3c(n(C)c4ccccc34)C(=O)N([C@H](C)CO)C[C@@H]2C)cc1 | -87 | . | / | / | / | / | /
C/C=C/c1ccc(C2[C@@H]3CN(C(C)=O)C[C@H]2N3)cc1 (stereo not given in full) | . | . | / | / | / | / | /
CCN1[C@@H]2Cn3c(ccc(-c4cccc(OC)c4)c3=O)[C@H]1[C@@H](C(=O)OC)[C@@H]2CO | . | . | . | / | / | / | /
O=C(Cc1cccnc1)N1CCCCN2[C@@H](CO)[C@@H](c3ccc(C#CC4CCCC4)cc3)[C@@H]2C1 | . | . | 105 | ? | . | . | 102
COC(=O)C[C@H]1CC[C@H]2NC[C@H](O)COC[C@@H]2O1 | . | . | . | / | / | / | /
N#Cc1cccc(-c2ccc([C@H]3[C@H](CO)N4CCCCN(C(=O)Cc5cccnc5)C[C@@H]34)cc2)c1 | . | . | 109 | 103 | . | . | 55
O=C(Cc1ccccc1)N1CC2(C1)[C@@H](c1ccccc1)[C@@H](CO)N2Cc1cccc(F)c1 | . | . | / | / | / | / | /
